Test results reported in PubChem BioAssay (Tox21).
Results filed as inconclusive are left out. Active and inactive are the calls of the source. Calls come from the whole dose curve; as a rule, active = well fitted cell-killing curve with a large enough effect in the repeat runs; inconclusive = weak or mixed curves, or effect the other way; inactive = flat fitted curve, though single readings scatter.

assay: qHTS assay to identify small molecule that activate the aryl hydrocarbon receptor (AhR) signaling pathway - cell viability counter screen (AID 743086); conditions: HepG2-AhR-luc viability, CellTiter-Fluor, 24 h; series mostly up to 70.3 µM;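 note: HepG2 liver cells carrying the AhR DRE luciferase reporter; nearly all actives have a fitted effect of over 45% in size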
Excerpt: U.S. Tox21 Program National Center for Advancing Translational Sciences [NCATS] NIH Chemical Genomics Center [NCGC] U.S. Environmental Protection Agency [EPA] National Institutes of Environmental Health Sciences [NIEHS] National Toxicology Program [NTP] U.S. Food and Drug Administration [FDA] Tox21 Assay overview: The Aryl hydrocarbon Receptor (AhR), a member of the family of basic helix-loop-helix transcription factors, is crucial to adaptive responses to environmental changes. AhR mediates cellular responses to environmental pollutants such as aromatic hydrocarbons through induction of phase I and II enzymes but also interacts with other nuclear receptor signaling pathways A cell based HepG2-AhR-luc assay (HG2L7.5c1 cell line, developed by Dr. Michael S. Denison, University of California at Davis) was used to assess the activation of AhR. HepG2 (human hepatocellular carcinoma) cells were stably transfected with an Ah receptor-responsive firefly luciferase reporter gene plasmid containing 20 dioxin responsive elements and luciferase reporter gene. Increased luciferase activity can be used to identify the compounds that induce AhR activation. The cytotoxicity of the compounds screened against the HepG2-AhR-luc cell line was tested in parallel by measuring the cell viability using CellTiter-Fluor assay in the same wells.
Tox21 Assay Protocol Summary: 4000 cells in 5 uL/well were dispensed into white wall/solid bottom 1536-well plates using a Multidrop Combi (Thermo Fisher Scientific Inc., Waltham, MA) dispenser. After the assay plates were incubated at 37C for 5 h, 23 nL of compound or DMSO vehicle was transferred to the assay plates by a pintool station (Kalypsys, San Diego, CA). The plates were incubated at 37C for 24 hr. For cell viability measurement, 1 ul/well of CellTiter-Fluor reagent (Promega, Madison, WI) was added into the assay plates using a Flying Reagent Dispenser (FRD) (Aurora Discovery, CA),and then the assay plates were incubated at 37C for 30 min. The fluorescence intensity in the plates was measured using a ViewLux plate reader (PerkinElmer, Shelton, CT), followed by the addition of 4 uL of ONE-Glo Luciferase Assay reagent (Promega) using an FRD (Aurora Discovery). After the assay plates were incubated at room temperature for 30 min, luminescence intensity was measured using a ViewLux plate reader (Perkin Elmer).

Row | SMILES | outcome
1 | CCN(CC)c1ccccc1 | inactive
2 | CC(C)C1(C)N=C(c2nc3ccccc3cc2C(=O)O)NC1=O (stereo not given) | inactive
3 | CCCCCCCCCl | inactive
4 | C#CCN(C)[C@H](C)Cc1ccccc1 | inactive
5 | CCCCN(CC)C(=O)SCCC | inactive
6 | COc1ccc2c3c1O[C@H]1[C@@H](O)C=C[C@H]4[C@@H](C2)N(C)CC[C@@]341 | inactive
7 | CCCCCOC(=O)c1ccccc1C(=O)OCCCCC | inactive
8 | Clc1ccc(Cl)cc1 | inactive
9 | CCOP(OCC)OCC | inactive
10 | O=c1n(Cl)c(=O)n(Cl)c(=O)n1Cl | inactive
11 | CNC(=O)Oc1ccccc1OC(C)C | inactive
12 | Nc1ccc(Oc2ccc(N)cc2)cc1 | inactive
13 | CC(C)(C)OOC(=O)c1ccccc1 | inactive
14 | Cc1[nH]c(=O)n(C(C)(C)C)c(=O)c1Cl | inactive
15 | O=NN1CCCC1 | inactive
16 | COC(=O)c1ccccc1C(=O)OC | inactive
17 | CC(=O)C=C(C)C | inactive
18 | Clc1cccc(Cl)c1Cl | inactive
19 | CCNc1nc(NC(C)C)nc(SC)n1 | inactive
20 | Cc1ccc([N+](=O)[O-])cc1C | inactive

Row | SMILES | outcome
21 | C#CC(C)(C)NC(=O)c1cc(Cl)cc(Cl)c1 | inactive
22 | [N-]=[N+]=[N-] | inactive
23 | CCC12COCN1COC2 | inactive
24 | Cc1cc(Cl)ccc1O | inactive
25 | CCCCCCCCCCCC#N | inactive
26 | O=S(=O)(c1ccc(Cl)cc1)c1cc(Cl)c(Cl)cc1Cl | inactive
27 | C1CN2CCN1CC2 | inactive
28 | c1cc2c3c(cccc3c1)CC2 | inactive
29 | C1CC2OC2CC1C1CO1 (stereo not given) | inactive
30 | O=NN1CCCCCCC1 | inactive
31 | CN=C=S | inactive
32 | Cc1ccc(N)cc1Cl | inactive
33 | Cc1ccc(N)cc1N | inactive
34 | [O-][Cl+2]([O-])O | inactive
35 | CN(N=O)c1ccccc1 | inactive
36 | Cc1cc(-c2cc(C)c(N)c(C)c2)cc(C)c1N | inactive
37 | O=S(=O)(c1ccc(O)cc1)c1ccc(O)cc1 | inactive
38 | O=Cc1cccc(Oc2ccccc2)c1 | inactive
39 | ClCc1cccnc1 | inactive
40 | CC(C)C#N | inactive
